From ChEMBL document CHEMBL3988442, “University of Dundee, Small-Polar-MMV Screening Library” (2021)
Screen size: about 69,000 compounds; about 950 (1.4%) showed an effect of 50% or more. For the sample, strong results were picked, then their nearest neighbours and some compounds at random.

Test system: Mycobacterium tuberculosis
Assay: Cornell M. t heat shock assay; note: in the data most compounds retested in dose-response had high values
Type: functional, organism-based
Parameters: dose or concentration left out as unconfirmed

| SMILES | Percent Effect [%] |
| --- | --- |
| COc1cccc(-c2nc(CNCc3cccnc3)cs2)c1 | -18.41 |
| CN(C)Cc1cc(C2CCN(C(=O)C3CC34CCC4)CC2)nn1C.Cl (stereo not given) | -10.56 |
| O=C(O)C(F)(F)F.c1ccc2c(c1)N(CC1CCOC1)CC21CCN(c2cnccn2)CC1 (stereo not given) | 16.03 |
| CCCN1CCCC2(CCN(Cc3cncn3C3CCCC3)C2)C1=O (stereo not given) | -6.674 |
| Cc1nc(C)c2c(n1)CCN(Cc1ccco1)CC2 | 1.706 |
| O=C(CCc1ccsc1)NCC1CCN(c2ccccc2)C1 (stereo not given) | 105.9 |
| CCS(=O)(=O)N1CCC2(CCCN(Cc3ccc(F)c(F)c3)C2=O)C1 (stereo not given) | -4.443 |
| CCCN(CC)c1cc(C2CCNCC2)nc(C)n1 | -15.84 |
| Cn1cc(CN2CC[C@@H]3[C@@H](CO[C@H]3CNC(=O)c3ccco3)C2)cn1.O=C(O)C(F)(F)F.O=C(O)C(F)(F)F | -15.87 |
| CN1CCc2nc(C3CCN(C(=O)CCC4CCCC4)CC3)ncc2C1 | 104.5 |
| Cn1nc(CN2CCCCC(N)C2)c2c(Cl)cccc21 (stereo not given) | -3.376 |
| NC(=O)C1CCN(C(=O)Cc2cnc(-c3c(Cl)cccc3Cl)s2)CC1 | 65.47 |
| Cn1ccc(-c2cc(C(=O)N3CCCCC3)c3ccccn23)n1 | 2.688 |
| Cc1nc(COc2ccc(CNCCn3cccn3)cc2)cs1 | -21.22 |
| COCC1CN(S(=O)(=O)N(C)C)Cc2ncn(CC3CC3)c21.O=C(O)C(F)(F)F (stereo not given) | -32.61 |
| Cl.N#Cc1cccnc1OC1CCNCC1 | -9.035 |
| CN(C)[C@@H]1CCN(C(=O)CC2CC2)[C@H]1Cc1cnn(C)c1.O=C(O)C(F)(F)F | 1.412 |
| Cn1c(CCC(=O)N2CCCC3(CC2)CNC(=O)O3)nc2cccnc21 (stereo not given) | -15.92 |
| CCc1cc2cc(OC)c(OC)cc2nc1SCCN1CCCCC1.Cl | -12.6 |
| COc1ccc(CNC(C)c2cccc(Br)c2)c(OC)c1OC.Cl (stereo not given) | -10.84 |

| SMILES | Percent Effect [%] |
| --- | --- |
| CCCS(=O)(=O)N1CCC2(CC1)CN(CC1CCOC1)c1ccccc12.O=C(O)C(F)(F)F (stereo not given) | 28.34 |
| COCC(=O)N1CC[C@H]2O[C@@H](C)C[C@H]2C1 | 64.99 |
| Cc1ccc2[nH]c(CN(C)Cc3n[nH]c4c3CCC4)nc2c1 | 98.03 |
| Oc1cc(-c2nccs2)nc(C2CCN(Cc3cccs3)CC2)n1 | 15.4 |
| CCOc1ncccc1NC(=O)c1sccc1C | 102.4 |
| O=C(O)C(F)(F)F.O=C([C@@H]1CCO[C@@H]2CCN(CCc3ccccc3)C[C@@H]21)N1CCCC1 | -24.53 |
| Cc1ccc(CN2C[C@@H]3COC[C@H](NS(C)(=O)=O)[C@@H]3C2)s1.O=C(O)C(F)(F)F | -17.68 |
| COc1cccc(CN2CCCCC2c2n[nH]cc2-c2cc(C)no2)c1.Cl (stereo not given) | 13.26 |
| CCn1nc(C)c2nc(C)nc(NCCCn3cccn3)c21 | -3.879 |
| Cc1nc(C)n(CC2CCCN(c3ncnc4ccsc34)C2)n1 (stereo not given) | 56.12 |
| O=C(C1CCCO1)N1CCc2ncnc(NC3CCC3)c2CC1.O=C(O)C(F)(F)F (stereo not given) | -8.605 |
| CCc1c(C)[nH]c(C2(N)CCCCC2)nc1=O.Cl | -31.03 |
| COc1ccc2c(c1)CN(Cc1ccco1)C(=O)CCN2 | 54.29 |
| Cc1nc(CN(C)C2CCN(Cc3ccc4ccccc4n3)C2)no1 (stereo not given) | 86.18 |
| CC(=O)N1N=C(c2ccccc2)OC1C(=O)NCCc1cccc(Cl)c1 (stereo not given) | -5.794 |
| CN(C)C(=O)CN1CCCC2(CCN(c3ccsc3)C2=O)C1.O=C(O)C(F)(F)F (stereo not given) | -10.79 |
| Cc1nc(CN2CCc3cc(C(=O)O)c(N(C)C)nc3CC2)cs1.O=C(O)C(F)(F)F.O=C(O)C(F)(F)F | 3.488 |
| COCC1CN(c2ccncn2)Cc2cnn(CC3CCCC3)c21.O=C(O)C(F)(F)F.O=C(O)C(F)(F)F (stereo not given) | 3.159 |
| CN1[C@H]2CC[C@@H]1CN(c1nc(-c3ccncc3)nc3c1cnn3C)CC2 | -0.0303 |
| COc1ccc(N2CCN(C(=O)Cn3nccc3C)CC2(C)C)cc1 | 16.6 |

| SMILES | Percent Effect [%] |
| --- | --- |
| CCOCc1cnc2n1CCN(C(=O)C1=CCCC1)C2C (stereo not given) | -7.076 |
| Cc1nc(NCc2ccc(C)o2)cc(C2CCNCC2)n1 | -22.33 |
| O=S(=O)(NCCNc1ccc(-n2cccc2)nn1)c1cccs1 | 103.8 |
| O=C(O)C(F)(F)F.O=C(O)C(F)(F)F.c1cncc(OC[C@@H]2CC[C@H]3[C@H](CCN3Cc3cccs3)O2)c1 | -169 |
| Cc1cc(C)cc(CNC(C)c2c(C)nn(C)c2C)c1 (stereo not given) | -33.33 |
| Cc1cc(CNc2nccc(N)n2)c2[nH]c(C)c(C)c2c1 | 6.431 |
| Cc1ccc(CN(CCCn2ccnc2)Cc2[nH]cnc2C)s1.O=C(O)CC(O)(CC(=O)O)C(=O)O | -16.97 |
| C=C/C=c1\c(=C/C)oc2c(NCc3ccccc3)nc(C)nc12 | 104.3 |
| Cc1cc(C(=O)N2CCC3(CC2)CN(CCN(C)C)C(=O)O3)nc(C)n1 | 14.38 |
| CCOc1ccccc1OCCN(C)Cc1nccn1C | -26.9 |
| CCc1oc(C(=O)N2CC[C@H]3CC[C@@H](C2)N3)cc1CN(CC)CC | -18.46 |
| c1ccc2c(CC3CN(Cc4nccs4)CCO3)cccc2c1 (stereo not given) | -8.986 |
| CCn1nc(C)c(CN(C)S(=O)(=O)c2cnn(C)c2)c1C | 0.2173 |
| CSc1nc(N)c2c(n1)N=C1COC(O)=C1C2c1cccc(O)c1 (stereo not given) | 4.116 |
| CN(CCCOc1ccccc1)Cc1nc2c(cnn2C)c(=O)[nH]1 | -3.727 |
| CN1CC(=O)N(c2ccsc2)CC12CCN(Cc1cnn(C)c1)C2.O=C(O)C(F)(F)F.O=C(O)C(F)(F)F (stereo not given) | -44.55 |
| C[C@@H]1CN(Cc2ccoc2)C[C@]12CCN(CC(=O)N(C)C)C2=O.O=C(O)C(F)(F)F | 10.48 |
| CCN(CC)Cc1ccc(C(=O)N2CCN(CC(C)O)CC2)o1 (stereo not given) | 61.39 |
| COCc1cncc2c1CCN(C(=O)c1cccc(C#N)c1)C2.O=C(O)C(F)(F)F | 18.35 |
| CN1C[C@H](O)C[C@H]1c1nc(-c2ccc(OC(F)(F)F)cc2)no1 | -7.267 |
